Test results as given in PubChem BioAssay (NCATS).
Results filed as inconclusive are left out. Calls of active or inactive are those of the source. Calls follow the shape of the dose curve; as a rule, active = well fitted curve in the direction sought with a large enough effect; inconclusive = small, poorly fitted or top-dose-only effect, or another doubt; inactive = no such curve, though single readings can be large; an effect the other way counts as inactive or inconclusive.

Columns and labels:
[1] = MultiTox-Fluor Cytotoxicity Assay - LYMP1-001 - Dead Cells (AID 946)
Summary of the method: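 Cytotoxicity as increased dead-cell protease fluorescence (bis-AAF-R110, 485/520 nm), read 60 min after MultiTox-Fluor reagent. Human lymphoblastoid line exposed 16 h; Hill-fitted AC50, with DMSO as 0% and 15 uM tetraoctylammonium bromide as 100%.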

[2] = MultiTox-Fluor Cytotoxicity Assay - LYMP1-001 - Live Cells (AID 947)
[3] = Cell Viability - LYMP1-002 - Assay at 16 hr (AID 948)
Summary of the method: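 LYMP1-002 human lymphoblastoid cells, 2500/well; 5 hr 37 C; cpd 16 hr 37 C; CellTiter-Glo 30 min RT; luminescence (ATP). Concentration-response, Hill-fit AC50. Pos ctrl tetraoctylammonium bromide.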

[4] = MultiTox-Fluor Cytotoxicity Assay - LYMP1-002 - Live Cells (AID 955);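 also: cells exposed to compound for 16 hours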
Summary of the method: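 Cells were seeded at 2500 per well and incubated 5 hr. Compounds were then added for 16 hr at 37 C, followed by MultiTox-Fluor reagent for 60 min at room temperature and fluorescence reading of viable-cell protease signal.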

[5] = MultiTox-Fluor Cytotoxicity Assay - LYMP1-002 - Dead Cells (AID 960); also: nearly all actives have a fitted effect of over 60% in size
Summary of the method: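 Cells were plated, rested 5 hr, then treated with compound dilution series for 16 hr at 37 C. After adding substrate reagent and 60 min at room temperature, dead-cell protease fluorescence gave concentration-response curves fitted by the Hill equation.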

[6] = MultiTox-Fluor Cytotoxicity Assay - LYMP1-003 - Dead Cells (AID 961); also: nearly all actives have a fitted effect of over 70% in size
Summary of the method: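 Dead-cell protease release, detected as bis-AAF-R110 fluorescence at 485/520 nm, was measured in LYMP1-003 cells after 16 h compound treatment at 37 C. AC50 values came from Hill-modeled qHTS curves normalized to DMSO (0%) and 15 uM tetraoctylammonium bromide (100%).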

[7] = MultiTox-Fluor Cytotoxicity Assay - LYMP1-003 - Live Cells (AID 962);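 also: cells exposed to compound for 16 hours at 37 °C; cytotoxic hits lower the live-cell protease signal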
Summary of the method: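 Acute cytotoxicity is scored as a drop in live-cell protease activity in human lymphoblastoid LYMP1-003 cells after 16 hr compound exposure at 37 C. AC50 values come from Hill-equation modelling of concentration-response data.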

[8] = Cell Viability - LYMP1-003 - Assay at 24 hr (AID 963)
Summary of the method: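 Cytotoxicity is scored as a concentration-dependent fall in ATP-linked luciferase signal in human lymphoblastoid LYMP1-003 cells treated 24 hr at 37 C in complete culture medium.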

[9] = Cell Viability - LYMP1-003 - Assay at 40 hr (AID 964); also: series mostly up to about 92 µM; nearly all actives have a fitted effect of over 60% in size
Summary of the method: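 Luminescent ATP signal (CellTiter-Glo) served as the viability read-out after 40 hr compound treatment of human lymphoblastoid LYMP1-003 cells at 37 C. Decreases in ATP were fitted with the Hill equation to give AC50.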

[10] = Cell Viability - LYMP2-003 (AID 965);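 also: cells exposed to compounds for 24 h before reading; nearly all actives have a fitted effect of over 50% in size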
Summary of the method: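 CellTiter-Glo luminescence (cellular ATP) after 24 h compound exposure at 37 C in complete medium; 2500 cells/well, 5 h settling beforehand. Concentration-response fitted to standard Hill equation for AC50. Tetraoctylammonium bromide served as positive control.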

[11] = Cell Viability - LYMP2-004 (AID 966); also: nearly all actives have a fitted effect of over 65% in size
Summary of the method: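 qHTS cytotoxicity: human lymphoblastoid line, 24 hr compound treatment, 37 C, complete medium. Viability read as cellular ATP via luciferase luminescence; tetraoctylammonium bromide served as positive control.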

[12] = Cell Viability - LYMP2-005 (AID 967); also: series mostly up to about 92 µM
Summary of the method: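 Steps: seed 2500 LYMP2-005 cells/well, incubate 5 h at 37 C, add compound, incubate 24 h at 37 C, add CellTiter-Glo, wait 30 min at RT, read luminescence. Concentration-response data fitted to Hill equation for AC50.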

[13] = Cell Viability - LYMP2-009 (AID 968); also: series mostly up to about 92 µM; nearly all actives have a fitted effect of over 55% in size
[14] = Cell Viability - LYMP2-011 (AID 969); also: nearly all actives have a fitted effect of over 60% in size
Summary of the method: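 In this qHTS cytotoxicity format, compounds are tested across concentrations on human lymphoblastoid cells in complete medium for 24 hours at 37 C. Viability is taken as cellular ATP measured by luciferase luminescence.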

[15] = Cell Viability - LYMP2-013 (AID 970); also: series mostly up to about 92 µM; nearly all actives have a fitted effect of over 55% in size
Summary of the method: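 Cytotoxicity is scored as a concentration-dependent drop in intracellular ATP in human lymphoblastoid cells after 24 hr compound exposure at 37 C. ATP is quantified by luciferase luminescence, and AC50 values come from Hill-equation modeling.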

[16] = Cell Viability - LYMP2-015 (AID 971); also: nearly all actives have a fitted effect of over 55% in size
Summary of the method: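 Cells are seeded at 2500 per well and incubated 5 hr at 37 C. Compounds are added across a concentration series for 24 hr at 37 C. CellTiter-Glo is added, and luminescence is read after 30 min at room temperature.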

[17] = Cell Viability - LYMP2-017 (AID 972); also: series mostly up to about 92 µM; nearly all actives have a fitted effect of over 55% in size
Summary of the method: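 Cytotoxicity is scored as a concentration-dependent drop in cellular ATP in a human lymphoblastoid line after 24 hr treatment at 37 C. Values are AC50s from Hill-equation modelling.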

[18] = Cell Viability - LYMP2-019 (AID 973); also: nearly all actives have a fitted effect of over 55% in size
Summary of the method: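 Cytotoxicity is scored as a concentration-dependent drop in cellular ATP after cells (2500/well) receive compound for 24 hr at 37 C. Tetraoctylammonium bromide serves as positive control.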

[19] = Cell Viability - LYMP2-021 (AID 974)
Summary of the method: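 Loss of cellular ATP, measured with a luciferase-based CellTiter-Glo readout, serves as the toxicity signal in human lymphoblastoid cells treated for 24 hours at 37 C. Potency is reported as AC50 from a standard Hill model.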

[20] = Cell Viability - LYMP2-023 (AID 975)
Summary of the method: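 Steps: seed 2500 human lymphoblastoid cells per well, incubate 5 hr at 37 C, add compound for 24 hr at 37 C, add CellTiter-Glo, hold 30 min at room temperature, read luminescence. AC50 derived by Hill modelling.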

Measured: Potency

CC(C)=C1CCC(C)CC1=O (centres undefined)
inactive: all assays above

O=[N+]([O-])c1ccccc1CCO
inactive: all assays above

CC=C(Cl)Cl
inactive: all assays above

Cc1ccc(C)c(O)c1
inactive: all assays above

O=Cc1ccccc1Cl
inactive: all assays above

C1COC1
inactive: all assays above

CCCCCCCN
inactive: all assays above

C=C(C)C(=O)OCC(C)O (centres undefined)
inactive: all assays above

Oc1c(Cl)ccc(Cl)c1Cl
inactive: all assays above

CCCCCO
inactive: all assays above

Nc1cccc(N)c1
inactive: all assays above

CC(=O)CCc1ccccc1
inactive: all assays above

Cc1cc(C)cc(O)c1
inactive: all assays above

c1ccsc1
inactive: all assays above

Nc1cccc(S(=O)(=O)O)c1
inactive: all assays above

CCNc1cc(O)ccc1C
inactive: all assays above

CC(=O)OCc1ccco1
not listed: [17]
inactive: all other assays above

O=c1[nH][nH]c(=O)c2cc([N+](=O)[O-])ccc12
not listed: [17]
inactive: all other assays above

O=[N+]([O-])c1cccc(Cl)c1
not listed: [14]
inactive: all other assays above

Cc1ccc([N+](=O)[O-])c(N)c1
not listed: [14]
inactive: all other assays above

NC(=S)NNC(N)=S
not listed: [17]
inactive: all other assays above

Cc1ccc2cccnc2c1
not listed: [14]
inactive: all other assays above

CC(=O)Nc1ccc(N)cc1
not listed: [17]
inactive: all other assays above

O=C(Cl)c1ccccc1[N+](=O)[O-]
not listed: [17] | [19]
inactive: all other assays above

CCCOCC(C)O (centres undefined)
not listed: [17]
inactive: all other assays above

Cc1cscn1
not listed: [16] | [17] | [19]
inactive: all other assays above

C=C(C)C(=O)OC
not listed: [17] | [19]
inactive: all other assays above

CCN(CC)c1cccc(O)c1
inactive: all assays above

CC(C)Cc1nccs1
not listed: [19]
inactive: all other assays above
